# Measurements from the supplement of paper PMC7411054.
# Experiments:
# Details in all cases: treatment time: 24 h
# A549-ACTB-RAB5A [1] = assay: phenotypically active (imaging signature differs from DMSO and reproducible) at any of 0.3-9 uM (binary (1 = active, 0 = inactive)); higher = active
# Summary of the method: (§1)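 Phenotypic activity depended on meeting both a deviation and a reproducibility criterion. The fifteen gene-edited A549, HepG2 and WPMY1 reporter lines were treated at 0.3, 1, 3 or 9 µM for 24 h, four wells each, then imaged live with features normalised to solvent control wells. Deviation required ≥3 of 4 wells past the 95th percentile of control Euclidean distances, and reproducibility a median replicate Pearson correlation above the 95th percentile of non-replicates.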
# A549-CANX-COX4 [2] = assay: as above
# Summary of the method: as §1
# A549-GM130-SQSTM1 [3] = assay: as above
# Summary of the method: as §1
# A549-TP53BP1-CLTA [4] = assay: as above
# Summary of the method: as §1
# A549-TUBA1B-RELA [5] = assay: as above
# Summary of the method: as §1
# HepG2-ACTB-RAB5A = assay: as above
# Summary of the method: as §1
# HepG2-CANX-COX4 = assay: as above
# Summary of the method: as §1
# HepG2-GM130-SQSTM1 = assay: as above
# Summary of the method: as §1
# HepG2-TP53BP1-CLTA = assay: as above
# Summary of the method: as §1
# HepG2-TUBA1B-RELA = assay: as above
# Summary of the method: as §1
# WPMY1-ACTB-RAB5A = assay: as above
# Summary of the method: as §1
# WPMY1-CANX-COX4 = assay: as above
# Summary of the method: as §1
# WPMY1-GM130-SQSTM1 = assay: as above
# Summary of the method: as §1
# WPMY1-TP53BP1-CLTA = assay: as above
# Summary of the method: as §1
# WPMY1-TUBA1B-RELA = assay: as above
# Summary of the method: as §1
# A549-ACTB-RAB5A [6] = assay: lowest phenotypically active concentration; higher = less potent
# Summary of the method: as §1
# A549-CANX-COX4 [7] = assay: as above
# Summary of the method: as §1
# A549-GM130-SQSTM1 [8] = assay: as above
# Summary of the method: as §1
# A549-TP53BP1-CLTA [9] = assay: as above
# Summary of the method: as §1
# A549-TUBA1B-RELA [10] = assay: as above
# Summary of the method: as §1
Structure (SMILES),phenotypically active (A549-ACTB-RAB5A [1]),phenotypically active (A549-CANX-COX4 [2]),phenotypically active (A549-GM130-SQSTM1 [3]),phenotypically active (A549-TP53BP1-CLTA [4]),phenotypically active (A549-TUBA1B-RELA [5]),phenotypically active (HepG2-ACTB-RAB5A),phenotypically active (HepG2-CANX-COX4),phenotypically active (HepG2-GM130-SQSTM1),phenotypically active (HepG2-TP53BP1-CLTA),phenotypically active (HepG2-TUBA1B-RELA),phenotypically active (WPMY1-ACTB-RAB5A),phenotypically active (WPMY1-CANX-COX4),phenotypically active (WPMY1-GM130-SQSTM1),phenotypically active (WPMY1-TP53BP1-CLTA),phenotypically active (WPMY1-TUBA1B-RELA),lowest phenotypically active concentration (A549-ACTB-RAB5A [6]),lowest phenotypically active concentration (A549-CANX-COX4 [7]),lowest phenotypically active concentration (A549-GM130-SQSTM1 [8]),lowest phenotypically active concentration (A549-TP53BP1-CLTA [9]),lowest phenotypically active concentration (A549-TUBA1B-RELA [10])
NCCCC[C@H](N[C@@H](CCc1ccccc1)C(=O)O)C(=O)N1CCC[C@H]1C(=O)O [lisinopril],0 (inactive),0 (inactive),0 (inactive),0 (inactive),0 (inactive),0 (inactive),0 (inactive),0 (inactive),0 (inactive),0 (inactive),0 (inactive),0 (inactive),0 (inactive),0 (inactive),0 (inactive),–,–,–,–,–
O=C(/C=C/N1C[C@H]2C[C@@H]1CN2c1ccccn1)c1ccccc1O,0 (inactive),0 (inactive),0 (inactive),0 (inactive),0 (inactive),0 (inactive),0 (inactive),0 (inactive),0 (inactive),0 (inactive),0 (inactive),0 (inactive),0 (inactive),0 (inactive),0 (inactive),–,–,–,–,–
CN1C(CSCC(F)(F)F)Nc2cc(Cl)c(S(N)(=O)=O)cc2S1(=O)=O (stereo not given) [polythiazide],0 (inactive),0 (inactive),0 (inactive),0 (inactive),0 (inactive),0 (inactive),0 (inactive),0 (inactive),0 (inactive),0 (inactive),0 (inactive),0 (inactive),0 (inactive),0 (inactive),0 (inactive),–,–,–,–,–
C[C@]12CCC(=O)C=C1CC[C@@H]1[C@@H]2[C@@H](O)C[C@@]2(C)[C@H]1CC[C@]2(O)C(=O)CO [hydrocortisone],1 (active),1 (active),1 (active),1 (active),1 (active),0 (inactive),0 (inactive),0 (inactive),0 (inactive),0 (inactive),0 (inactive),0 (inactive),0 (inactive),0 (inactive),0 (inactive),≤ 0.3 µM,≤ 0.3 µM,≤ 0.3 µM,≤ 0.3 µM,≤ 0.3 µM
Nc1nc(Cl)nc2c1ncn2[C@@H]1O[C@H](CO)[C@@H](O)[C@@H]1F [clofarabine],1 (active),1 (active),1 (active),1 (active),1 (active),1 (active),1 (active),1 (active),1 (active),1 (active),1 (active),1 (active),1 (active),1 (active),1 (active),1 µM,≤ 0.3 µM,1 µM,1 µM,1 µM
C=CC(=O)N1CCC[C@@H](n2nc(-c3cccc(C(=O)Nc4ccc(C(C)C)c(C)c4)c3)c3c(N)ncnc32)C1,1 (active),1 (active),1 (active),1 (active),1 (active),1 (active),1 (active),1 (active),1 (active),1 (active),1 (active),1 (active),1 (active),1 (active),1 (active),3 µM,3 µM,3 µM,3 µM,1 µM
CCN(CC)c1ccc(/C=N/NC(=O)c2ccncc2)c(O)c1,1 (active),1 (active),1 (active),1 (active),1 (active),1 (active),1 (active),1 (active),1 (active),1 (active),1 (active),1 (active),1 (active),1 (active),1 (active),≤ 0.3 µM,1 µM,1 µM,1 µM,1 µM
Cc1ccc([N+](=O)[O-])cc1S(=O)(=O)N(C)/N=C/c1cnc2ccc(Br)cn12,1 (active),1 (active),1 (active),1 (active),1 (active),1 (active),1 (active),1 (active),1 (active),1 (active),1 (active),1 (active),1 (active),1 (active),1 (active),≤ 0.3 µM,≤ 0.3 µM,≤ 0.3 µM,≤ 0.3 µM,≤ 0.3 µM
O=C(NCCCNc1nc(Nc2cccc(NC(=O)N3CCCC3)c2)ncc1I)c1cccs1,1 (active),1 (active),1 (active),1 (active),1 (active),1 (active),1 (active),1 (active),1 (active),1 (active),1 (active),1 (active),1 (active),1 (active),1 (active),1 µM,3 µM,3 µM,3 µM,3 µM
N#Cc1c(C2CCNCC2)cc(-c2c(O)cccc2OCC2CC2)nc1N,1 (active),1 (active),1 (active),1 (active),1 (active),1 (active),1 (active),1 (active),1 (active),1 (active),1 (active),1 (active),1 (active),1 (active),1 (active),9 µM,9 µM,9 µM,9 µM,9 µM
O=C1c2c(O)ccc(O)c2C(=O)c2c(NCCNCCO)ccc(NCCNCCO)c21 [mitoxantrone],1 (active),1 (active),1 (active),1 (active),1 (active),1 (active),1 (active),1 (active),1 (active),1 (active),1 (active),1 (active),1 (active),1 (active),1 (active),≤ 0.3 µM,≤ 0.3 µM,≤ 0.3 µM,≤ 0.3 µM,≤ 0.3 µM
CNC1CCC2(C)C(=CCC3C2CCC24CN(C)C(C)C2CCC34)C1 (stereo not given) [Isoconessimine],1 (active),1 (active),1 (active),1 (active),1 (active),1 (active),1 (active),1 (active),1 (active),1 (active),1 (active),1 (active),1 (active),1 (active),1 (active),≤ 0.3 µM,9 µM,≤ 0.3 µM,1 µM,≤ 0.3 µM
COc1ccc(S(=O)(=O)Nc2cccnc2Nc2ccc(O)cc2)cc1,1 (active),1 (active),1 (active),1 (active),1 (active),1 (active),1 (active),1 (active),1 (active),1 (active),1 (active),1 (active),1 (active),1 (active),1 (active),1 µM,1 µM,1 µM,1 µM,3 µM
O=C(NC(NC(=S)Nc1ccc(F)c([N+](=O)[O-])c1)C(Cl)(Cl)Cl)C(c1ccccc1)c1ccccc1 (stereo not given),1 (active),1 (active),1 (active),1 (active),1 (active),1 (active),1 (active),1 (active),1 (active),1 (active),1 (active),1 (active),1 (active),1 (active),1 (active),3 µM,9 µM,3 µM,9 µM,9 µM
CC(=O)O[C@@]12CO[C@@H]1C[C@H](O)[C@@]1(C)C(=O)[C@H](O)C3=C(C)[C@@H](OC(=O)[C@H](O)[C@@H](NC(=O)OC(C)(C)C)c4ccccc4)C[C@](O)([C@@H](OC(=O)c4ccccc4)[C@H]21)C3(C)C [Docetaxel],1 (active),1 (active),1 (active),1 (active),1 (active),1 (active),1 (active),1 (active),1 (active),1 (active),1 (active),1 (active),1 (active),1 (active),1 (active),≤ 0.3 µM,≤ 0.3 µM,≤ 0.3 µM,≤ 0.3 µM,≤ 0.3 µM
C[C@@H](Oc1cc(-n2cnc3ccc(CN4CCN(C)CC4)cc32)sc1C(N)=O)c1ccccc1C(F)(F)F,1 (active),1 (active),1 (active),1 (active),1 (active),1 (active),1 (active),1 (active),1 (active),1 (active),1 (active),1 (active),1 (active),1 (active),1 (active),≤ 0.3 µM,≤ 0.3 µM,≤ 0.3 µM,≤ 0.3 µM,≤ 0.3 µM
Cc1c(NC(=O)OC[C@@H]2COCCN2)cn2ncnc(Nc3ccc4c(cnn4Cc4cccc(F)c4)c3)c12,1 (active),1 (active),1 (active),1 (active),1 (active),1 (active),1 (active),1 (active),1 (active),1 (active),1 (active),1 (active),1 (active),1 (active),1 (active),1 µM,1 µM,1 µM,≤ 0.3 µM,1 µM
CN[C@H]1CC[C@@H](c2ccc(Cl)c(Cl)c2)c2ccccc21 [sertraline],1 (active),1 (active),1 (active),1 (active),1 (active),1 (active),1 (active),1 (active),1 (active),1 (active),1 (active),1 (active),1 (active),1 (active),1 (active),1 µM,9 µM,3 µM,9 µM,1 µM
COc1ccc(-c2ccc3ncc4c(c3c2)n(-c2ccc(N3CCNCC3)c(C(F)(F)F)c2)c(=O)n4C)cn1,1 (active),1 (active),1 (active),1 (active),1 (active),1 (active),1 (active),1 (active),1 (active),1 (active),1 (active),1 (active),1 (active),1 (active),1 (active),≤ 0.3 µM,≤ 0.3 µM,≤ 0.3 µM,≤ 0.3 µM,≤ 0.3 µM
Cc1c(C(=O)N2CCOc3ccc(-c4ccc(N)nc4)cc3C2)ccc(S(C)(=O)=O)c1F,1 (active),1 (active),1 (active),1 (active),1 (active),1 (active),1 (active),1 (active),1 (active),1 (active),1 (active),1 (active),1 (active),1 (active),1 (active),1 µM,3 µM,3 µM,3 µM,1 µM
Nc1ncnc2c1c(-c1cnc3[nH]ccc3c1)nn2C1CCCC1,1 (active),1 (active),1 (active),1 (active),1 (active),1 (active),1 (active),1 (active),1 (active),1 (active),1 (active),1 (active),1 (active),1 (active),1 (active),≤ 0.3 µM,1 µM,≤ 0.3 µM,≤ 0.3 µM,≤ 0.3 µM
CN(C)c1ccc(C(=O)NCCCCCCC(=O)NO)cc1,1 (active),1 (active),1 (active),1 (active),1 (active),1 (active),1 (active),1 (active),1 (active),1 (active),1 (active),1 (active),1 (active),1 (active),1 (active),≤ 0.3 µM,≤ 0.3 µM,1 µM,≤ 0.3 µM,≤ 0.3 µM
